Counter-ions that a name gives are not always drawn.
Key:
Assay in all cases: Euclidean distance of Cell Painting phenotypic profile (signed KS, 77 features) to DMSO centroid (dimensionless distance); 5 or 10 uM (library dependent); higher = stronger phenotypic change vs DMSO (phenoactivity)
Details in all cases: 48 h
[1] = system: 786-O
Outline: (§1)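 At 10 or 5 uM, as set by the library, and 0.1% DMSO final, compounds were applied for 48 h to five cancer lines and one healthy fibroblast line. Stained cells were imaged confocally at 20X in 9 fields per well, and Harmony extracted 77 features scored as signed Kolmogorov-Smirnov statistics against vehicle wells on the same plate. Profiles underwent plate-position correction, correlation weighting and replicate averaging at the top dose. Phenoactivity is the Euclidean distance from each such profile to the median vehicle profile.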

[2] = system: A549
Outline: as §1

[3] = system: DU145
Outline: as §1

[4] = system: FB
Outline: as §1

[5] = system: HEPG2
Outline: as §1

[6] = system: OVCAR4
Outline: as §1

Compound	Euclidean distance [1]	Euclidean distance [2]	Euclidean distance [3]	Euclidean distance [4]	Euclidean distance [5]	Euclidean distance [6]
C=CC[C@@H]1/C=C(\C)C[C@H](C)C[C@H](OC)[C@H]2O[C@@](O)(C(=O)C(=O)N3CCCC[C@H]3C(=O)O[C@H](/C(C)=C/[C@@H]3CC[C@@H](O)[C@H](OC)C3)[C@H](C)[C@@H](O)CC1=O)[C@H](C)C[C@@H]2OC [Tacrolimus (FK506)]	0.986	1.47	2.38	1.07	0.59	0.647
CN(Cc1ccc(C(C)(C)C)cc1)Cc1cccc2ccccc12 [Butenafine HCl]	0.641	0.57	0.938	0.74	0.375	1.15
C[C@]12C[C@H](O)[C@H]3[C@@H](CCC4=CC(=O)CC[C@@]43C)[C@@H]1CC[C@@H]2C(=O)CO [Corticosterone]	1	1.47	1.47	1.15	0.619	1.04
CC(C)[N+](C)(CCOC(=O)C1c2ccccc2Oc2ccccc21)C(C)C [Propantheline bromide]	0.803	0.839	0.798	0.725	0.423	0.718
O=C(NC[C@H](O)CO)c1ccncc1Nc1ccc(I)cc1F	2.39	2.67	2.49	3.7	1.53	2.4
COc1cccc(-c2c(C)n(Cc3c(F)cccc3C(F)(F)F)c(=O)n(C[C@H](NCCCC(=O)O)c3ccccc3)c2=O)c1F [Elagolix Sodium]	0.686	1.22	1.02	0.826	0.728	1.23
CC(=O)Oc1ccccc1C(=O)O [Aspirin]	0.701	0.531	0.625	0.734	0.608	0.816
CC(C)NC[C@@H](C(=O)N1CCN(c2ncnc3c2[C@H](C)C[C@H]3O)CC1)c1ccc(Cl)cc1	2.01	1.92	1.44	2.24	1.1	1.13
O=C(O)CCC(=O)Nc1ccc(S(=O)(=O)Nc2nccs2)cc1 [Succinylsulfathiazole]	0.988	0.655	0.789	1.1	1.01	2.02
CC(O)c1cc(C(=O)N[C@@H](C)Cn2ccc(-c3ccc(C#N)c(Cl)c3)n2)n[nH]1 (stereo partly specified) [Darolutamide (ODM-201)]	0.846	0.505	1.04	1.05	0.543	0.668
C=CC[N+]1([C@H]2C[C@H]3[C@@H]4CC[C@H]5C[C@H](O)[C@@H](N6CCOCC6)C[C@]5(C)[C@H]4CC[C@]3(C)[C@H]2OC(C)=O)CCCC1 [Rocuronium Bromide]	1.59	1.12	1.92	1.08	0.685	1.25
O=C(CCCCCN1C(=O)c2cccc3cccc(c23)C1=O)NO [Scriptaid]	3.19	3.02	2.28	3.75	2.92	3.33
C=CC(=O)Nc1ccc2ncnc(Nc3cccc(Br)c3)c2c1	1.72	2.07	1.78	2.78	1.47	2.99
CC(C)c1ccc2oc3nc(N)c(C(=O)O)cc3c(=O)c2c1 [Amlexanox]	0.725	0.9	0.886	0.891	0.909	0.738
Clc1ccc2c(N3CCN(CCCN4CCN(c5ccnc6cc(Cl)ccc56)CC4)CC3)ccnc2c1 [Piperaquine phosphate]	1.59	1.33	1.11	1.45	0.952	1.25
COC(=O)[C@H]1[C@H]2C[C@@H]3c4[nH]c5cc(OC)ccc5c4CCN3C[C@H]2C[C@@H](OC(=O)c2cc(OC)c(OC)c(OC)c2)[C@@H]1OC [Reserpine]	1.54	1.58	1.94	1.51	0.642	1.29
CN(C)CCCN1c2ccccc2CCc2ccc(Cl)cc21 [Clomipramine HCl]	1.08	0.845	1.4	1.93	1.92	1.77
O=c1c(O[C@@H]2O[C@H](CO)[C@@H](O)[C@H](O)[C@H]2O)c(-c2ccc(O)c(O)c2)oc2cc(O)cc(O)c12 [Isoquercitrin]	0.868	0.899	0.931	0.989	0.812	1.03
COc1cc(C(=O)NS(=O)(=O)c2ccccc2C)ccc1Cc1cn(C)c2ccc(NC(=O)OC3CCCC3)cc12 [Zafirlukast]	0.974	1.5	1.22	1.21	0.548	1.34
Clc1ccc(C(Cn2ccnc2)OCc2ccc(Sc3ccccc3)cc2)c(Cl)c1 (stereo unspecified) [Fenticonazole Nitrate]	1.13	0.887	1.51	1.21	2.16	1.35
c1ccc(CC2=NCCN2)cc1 [Tolazoline HCl]	0.97	1.05	0.877	0.718	0.734	1.42
Cn1cc(-c2ccc(S(=O)(=O)n3ccc(/C=C/C(=O)Nc4ccccc4N)c3)cc2)cn1	2.25	2.63	2.82	2.84	3.21	3.37
OC[C@H]1O[C@@H](OCCc2ccc(O)cc2)[C@H](O)[C@@H](O)[C@@H]1O [Salidroside]	1.05	0.737	0.796	0.815	0.763	1.5

Compound	Euclidean distance [1]	Euclidean distance [2]	Euclidean distance [3]	Euclidean distance [4]	Euclidean distance [5]	Euclidean distance [6]
CCCc1nc2c(C)cc(-c3nc4ccccc4n3C)cc2n1Cc1ccc(-c2ccccc2C(=O)O)cc1 [Telmisartan]	1.83	0.747	1.03	1.03	1.95	1.02
C=CC(=O)N1CC[C@H](n2nc(C#Cc3cc(OC)cc(OC)c3)c3c(N)ncnc32)C1	2.21	1.47	2.08	4.1	3.97	1.58
N=C1CCCN1Cc1[nH]c(=O)[nH]c(=O)c1Cl [Tipiracil hydrochloride]	1.02	0.947	0.925	1.05	0.343	0.676
Cc1ccccc1C(=O)Nc1ccc(C(=O)N2CCCC(N(C)C)c3ccccc32)cc1 (stereo unspecified) [Mozavaptan]	0.843	0.928	1.17	0.813	0.445	0.913
c1ccc(CN(CC2=NCCN2)c2ccccc2)cc1 [Antazoline HCl]	1.19	0.647	0.893	1.02	0.685	1.02
Cn1c(=O)c(F)c(Nc2ccc(I)cc2F)c2c(=O)n(C[C@@H](O)CO)cnc21	3.48	2.45	3.23	4.03	2.21	2.01
CNC(=O)CN1CCC(Oc2cc3c(Nc4cccc(Cl)c4F)ncnc3cc2OC)CC1 [Sapitinib (AZD8931)]	1.67	3.03	2.21	2.79	1.18	3.03
CCn1cc(C(=O)O)c(=O)c2cnc(N3CCCC3)nc21 [Piromidic Acid]	1.37	0.767	0.647	0.879	0.512	1.02
CC(C)(C)C(=O)OCOC(=O)[C@@H]1N2C(=O)[C@@H](/N=C/N3CCCCCC3)[C@H]2SC1(C)C [Pivmecillinam hydrochloride]	1.23	1.69	0.728	0.994	0.59	1.14
Cn1nnc(-c2ccc(-c3ccc(N4C[C@H](CO)OC4=O)cc3F)cn2)n1 [Tedizolid]	1.38	1.13	0.583	0.908	1	1.01
N#Cc1cnc(Nc2cc(NC[C@H]3CNCCO3)c(C(F)(F)F)cn2)cn1	3.22	2.16	2.89	3.11	2.5	1.99
COc1cc(O)c2c(c1)C(=O)c1cc(C)cc(O)c1C2=O [Rheochrysidin]	1.23	0.528	1.42	0.862	4.92	1.29
CCOc1cc(N)c([N+](=O)[O-])cc1C(=O)NC1CCN(CC2CC=CCC2)CC1 (stereo unspecified) [Cinitapride Hydrogen Tartrate]	1.33	1.05	1.38	1.21	0.924	1.57
C=CC(=O)Nc1cccc(Oc2nc(Nc3ccc(N4CCN(C)CC4)cc3)ncc2Cl)c1	2.42	2.73	2.46	4.15	2.28	3.17
NC(=O)/N=N/C(N)=O [Azodicarbonamide]	1.07	0.533	1.15	0.879	1.28	1.14
Nc1ccc(C(=O)Nc2cccc(-c3nc(N4CCOCC4)c4oc5ncccc5c4n3)c2)cn1	4.09	5.02	4.16	1.63	3.45	2.25
C#C[C@]1(O)CC[C@H]2[C@@H]3CCC4=CCCC[C@@H]4[C@H]3CC[C@@]21C [Lynestrenol]	1.13	1.3	1.48	1.17	0.777	1.41
C[N+]1(C)[C@@H]2C[C@@H](OC(=O)C(O)(c3cccs3)c3cccs3)C[C@H]1[C@@H]1O[C@@H]12 [Tiotropium Bromide hydrate]	1.26	0.676	0.73	1.02	0.978	0.837
Cc1cc(Nc2cc(N3CCN(C)CC3)nc(Sc3ccc(NC(=O)C4CC4)cc3)n2)n[nH]1 [VX-680 (Tozasertib. MK-0457)]	2.67	3.95	3.26	3.01	1.92	2.98
NCCCCCNCC12CC3CC(CC(C3)C1)C2 [IEM 1754 dihydrobroMide]	0.936	0.504	0.662	0.973	2.44	0.664
CC(C)(C)NC(=O)[C@H]1CC[C@H]2[C@@H]3CC[C@H]4NC(=O)C=C[C@]4(C)[C@H]3CC[C@]12C [Finasteride]	1.26	0.717	0.682	0.871	0.391	1.18
CC[C@H]1OC(=O)[C@H](C)[C@@H](O[C@H]2C[C@@](C)(OC)[C@@H](O)[C@H](C)O2)[C@H](C)[C@@H](O[C@@H]2O[C@H](C)C[C@H](N(C)C)[C@H]2O)[C@](C)(O)C[C@@H](C)/C(=N\OCOCCOC)[C@H](C)[C@@H](O)[C@]1(C)O [Roxithromycin]	1.03	0.649	0.699	1.1	0.654	1.42
O=C1CN(/N=C/c2ccc(-c3ccc([N+](=O)[O-])cc3)o2)C(=O)N1 [Dantrolene sodium]	0.573	0.503	1.37	0.968	0.758	1.01

Reference: the supplement of paper PMC10127200
